# Source: the supplement of paper PMC8728848
# The entries come from a sample that favours the strongest signals as a whole.
# B1: Gal 3 (Canis lupus) (protein)
# chain: MADSFSLNDALSGSGNPNPQGWPGPWGNQPAGAGGYPGASYPGAYPGQAPPGGYPGQAPPGGYPGQAPPGGYPGQAPPGGYPGQAPPGGYPGQAPPGTYPGPTAPAYPGPTAPGTQPGQPSGPGAYPPPGQPSAPGAYPAAGPFGIPAGPLTVPYDLPLPGGVKPRMLITILGTVRPSANRLALDFKRGNDVAFHFNPRFNEDNKRVIVCNTKLDNIWGKEERQAAFPFESGKPFKIQVLVESDHFKVAVNDAHLLQYNHRMKNLPEISKLGISGDIDLTSASYAMI
# Experiments:
# Assay in all cases: glycan array binding signal (z-score within array); higher = stronger binding
# Settings in all cases: glycan notation: IUPAC condensed, linker removed
# [1] = target: Fuc(a1-2)Gal(b1-3)GlcNAc(b1-3)[Gal(b1-4)GlcNAc(b1-6)]Gal(b1-4)Glc
# Outline: (§1)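 Glycan array data were curated from 3228 arrays in the Consortium for Functional Glycomics database and kept only where the protein sequence was available. Glycan names were converted to IUPAC-condensed notation, and columns mapping to the same glycan were averaged. The binding signal is a within-array Z-score, averaged across arrays of the same protein sequence at different concentrations or buffers and across linkers. Negative Z-scores can be read as non-binding.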
# [2] = target: Fuc(a1-2)Gal(b1-4)[Fuc(a1-3)]GlcNAc
# Outline: as §1
# [3] = target: Fuc(a1-2)[Gal(a1-3)]Gal(b1-4)GlcNAc(b1-2)Man(a1-3)[Fuc(a1-2)[Gal(a1-3)]Gal(b1-4)GlcNAc(b1-2)Man(a1-6)]Man(b1-4)GlcNAc(b1-4)GlcNAc
# Outline: as §1
# [4] = target: Fuc(a1-2)[Gal(a1-3)]Gal(b1-4)GlcNAc(b1-2)Man(a1-3)[Fuc(a1-2)[Gal(a1-3)]Gal(b1-4)GlcNAc(b1-2)Man(a1-6)]Man(b1-4)GlcNAc(b1-4)[Fuc(a1-6)]GlcNAc
# Outline: as §1
# [5] = target: Fuc(a1-2)[Gal(a1-3)]Gal(b1-4)[Fuc(a1-3)]Glc
# Outline: as §1
# [6] = target: Fuc(a1-2)[GalNAc(a1-3)]Gal(b1-4)GlcNAc(b1-2)Man(a1-3)[Fuc(a1-2)[GalNAc(a1-3)]Gal(b1-4)GlcNAc(b1-2)Man(a1-6)]Man(b1-4)GlcNAc(b1-4)GlcNAc
# Outline: as §1
# [7] = target: Fuc(a1-2)[GalNAc(a1-3)]Gal(b1-4)GlcNAc(b1-3)Gal(b1-4)GlcNAc
# Outline: as §1
# [8] = target: Fuc(a1-2)[GalNAc(a1-3)]Gal(b1-4)GlcNAc(b1-3)Gal(b1-4)GlcNAc(b1-3)Gal(b1-4)GlcNAc
# Outline: as §1
# Gal(b1-3)GlcNAc = target: Gal(b1-3)GlcNAc
# Outline: as §1
# [9] = target: Gal(b1-3)GlcNAc(b1-3)Gal(b1-4)Glc
# Outline: as §1
# [10] = target: Gal(b1-3)[Neu5Ac(b2-6)]GalNAc
# Outline: as §1
# [11] = target: Gal(b1-4)GlcNAc(b1-3)Gal(b1-4)Glc
# Outline: as §1
# [12] = target: Gal(b1-4)GlcNAc(b1-3)Gal(b1-4)GlcNAc(b1-3)Gal(b1-4)GlcNAc
# Outline: as §1
# [13] = target: GalNAc(a1-3)GalNAc(a1-3)Gal(a1-4)Gal(b1-4)GlcNAc
# Outline: as §1
# [14] = target: GalNAc(b1-3)Gal(a1-6)Gal(b1-4)Glc
# Outline: as §1
# [15] = target: GlcNAc(a1-4)Gal(b1-4)GlcNAc(b1-3)Gal(b1-4)GlcNAc(b1-3)Gal(b1-4)GlcNAc
# Outline: as §1
# [16] = target: GlcNAc(a1-6)Gal(b1-4)GlcNAc
# Outline: as §1
# GlcNAc(b1-3)Gal = target: GlcNAc(b1-3)Gal
# Outline: as §1
# Kdn(a2-3)Gal(b1-3)GlcNAc = target: Kdn(a2-3)Gal(b1-3)GlcNAc
# Outline: as §1
# Man(b1-4)GlcNAc = target: Man(b1-4)GlcNAc
# Outline: as §1
# [17] = target: Neu5Ac(a2-3)Gal(b1-3)[Fuc(a1-4)]GlcNAc(b1-3)Gal(b1-3)[Fuc(a1-4)]GlcNAc
# Outline: as §1
# Neu5Ac(a2-3)Gal(b1-4)Glc = target: Neu5Ac(a2-3)Gal(b1-4)Glc
# Outline: as §1
# [18] = target: Neu5Ac(a2-3)Gal(b1-4)GlcNAc(b1-3)Gal(b1-4)GlcNAc
# Outline: as §1
# [19] = target: Neu5Ac(a2-3)Gal(b1-4)GlcNAc(b1-3)GalNAc
# Outline: as §1
# [20] = target: Neu5Ac(a2-3)[Neu5Ac(a2-6)]GalNAc
# Outline: as §1
# Neu5Ac(a2-6)Gal(b1-4)Glc = target: Neu5Ac(a2-6)Gal(b1-4)Glc
# Outline: as §1
# [21] = target: Neu5Ac(a2-6)Gal(b1-4)GlcNAc(b1-3)Gal(b1-4)GlcNAc(b1-3)Gal(b1-4)GlcNAc
# Outline: as §1
# [22] = target: Neu5Ac(a2-6)Gal(b1-4)GlcNAc(b1-3)Gal(b1-4)[Fuc(a1-3)]GlcNAc(b1-3)Gal(b1-4)[Fuc(a1-3)]GlcNAc
# Outline: as §1
# Neu5Ac(a2-6)GalNAc = target: Neu5Ac(a2-6)GalNAc
# Outline: as §1
# [23] = target: Neu5Gc(b2-6)Gal(b1-4)GlcNAc
# Outline: as §1
binder,measurement,setting,value
B1,glycan array binding signal (z-score),[1],-0.147
same,glycan array binding signal (z-score),[2],-0.259
same,glycan array binding signal (z-score),[3],7.41
same,glycan array binding signal (z-score),[4],4.22
same,glycan array binding signal (z-score),[5],-0.118
same,glycan array binding signal (z-score),[6],7.54
same,glycan array binding signal (z-score),[7],5.05
same,glycan array binding signal (z-score),[8],5.42
same,glycan array binding signal (z-score),Gal(b1-3)GlcNAc,-0.231
same,glycan array binding signal (z-score),[9],-0.074
same,glycan array binding signal (z-score),[10],-0.259
same,glycan array binding signal (z-score),[11],0.512
same,glycan array binding signal (z-score),[12],5.09
same,glycan array binding signal (z-score),[13],-0.258
same,glycan array binding signal (z-score),[14],-0.254
same,glycan array binding signal (z-score),[15],3.48
same,glycan array binding signal (z-score),[16],-0.252
same,glycan array binding signal (z-score),GlcNAc(b1-3)Gal,-0.264
same,glycan array binding signal (z-score),Kdn(a2-3)Gal(b1-3)GlcNAc,-0.149
same,glycan array binding signal (z-score),Man(b1-4)GlcNAc,-0.261
same,glycan array binding signal (z-score),[17],-0.23
same,glycan array binding signal (z-score),Neu5Ac(a2-3)Gal(b1-4)Glc,-0.247
same,glycan array binding signal (z-score),[18],0.679
same,glycan array binding signal (z-score),[19],-0.205
same,glycan array binding signal (z-score),[20],-0.261
same,glycan array binding signal (z-score),Neu5Ac(a2-6)Gal(b1-4)Glc,-0.246
same,glycan array binding signal (z-score),[21],5.91
same,glycan array binding signal (z-score),[22],-0.23
same,glycan array binding signal (z-score),Neu5Ac(a2-6)GalNAc,-0.257
same,glycan array binding signal (z-score),[23],-0.25
